The values below come from PubChem BioAssay (Tox21).

Experiment [1] concerns the target Estrogen receptor beta (Homo sapiens) (UniProt Q92731). Briefly: qHTS assay to identify small molecule agonists of the estrogen receptor beta (ER-beta) signaling pathway (AID 1259377; active = well fitted activation curve with a large enough effect in the signal ratio in the repeat runs, not every such curve was filed as active; the % refers to the signal ratio). In outline:
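Measured by fluorescence intensity from a B/G FRET beta-lactamase substrate (2 h, room temperature) in ER-beta-UAS-bla HEK293T cells treated with DMSO-dissolved compounds for 16 hr at 37C and 5% CO2.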
In general terms: Quantitative high-throughput screening tests each substance at several concentrations.

The target is the same in experiment [2]. As to the kind of experiment: qHTS assay to identify small molecule antagonists of the estrogen receptor beta (ER-beta) signaling pathway (AID 1259378; active = well fitted inhibition curve with a large enough effect in the signal ratio in the repeat runs, not every such curve was filed as active; the % refers to the signal ratio; also: potency is read from the fitted curve at half-maximal effect). The procedure, abridged:
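ER-beta-UAS-bla HEK293T (GripTite) cells in 2% charcoal-stripped FBS medium were preincubated 6 hr at 37C, dosed with compound, then stimulated with 1 nM E2 (final) for 16 hr; beta-lactamase reporter read by B/G FRET fluorescence after 2 hr substrate loading.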

A short description of experiment [3]: qHTS assay to identify small molecule agonists of the androgen receptor (AR) signaling pathway in the presence of an antagonist - cell viability counter screen (AID 1259379).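 Also: MDA-kb2 human breast cancer cells carrying an MMTV luciferase reporter; series mostly up to about 92 µM; nearly all actives have a fitted effect of over 25% in size.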 In outline: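 Cells: MDA-kb2 (MMTV-luc, AR and GR elements), 3,000/well, 5 hr settle. Added: nilutamide 3.0uM final, then compounds (15 conc.). Incubation: 16 hr, 37C, no CO2. Read-out: CellTiter-Fluor, 1 hr, fluorescence.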

Experiment [4] can be described thus: qHTS assay to identify small molecule agonists of the estrogen receptor beta (ER-beta) signaling pathway - cell viability counter screen (AID 1259380). Also: nearly all actives have a fitted effect of over 30% in size. Also: potency is read from the fitted curve at half-maximal effect. In outline: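 HEK293T ER-beta-UAS-bla; 2% CS-FBS; 6 hr pre-plate, 16 hr cpd at 37C/5% CO2; LiveBLAzer read first, then CellTiter-Glo 30 min RT, luminescence.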
A short description of experiment [5]: qHTS assay to identify small molecule antagonists of the estrogen receptor beta (ER-beta) signaling pathway - cell viability counter screen (AID 1259382). Also: series mostly up to about 92 µM; nearly all actives have a fitted effect of over 55% in size. In outline:
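Cells: ER-beta-UAS-bla HEK293T, 2,000/well, 2% CS-FBS, 6 hr settle. Cpd + E2 (1nM final), 16 hr, 37C/5% CO2. Bla FRET substrate 2 hr RT, then CellTiter-Glo 30 min RT, luminescence.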

Experiment [6] in a line: qHTS assay to identify small molecule agonists or antagonists of the thyroid stimulating hormone receptor (TSHR) signaling pathway - wild type cell line counter screen (AID 1259384; calls by dose curve). In outline: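 Wild-type HEK293 cells were plated 18 h at 37 C/5% CO2, pin-dosed with compound plus Ro20-1724 medium, held 30 min at room temperature, then given cAMP-d2 and anti-cAMP-cryptate; fluorescence was read after 1 h. Fifteen concentrations, triplicate.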

In experiment [7] the target is Thyrotropin receptor (Homo sapiens) (UniProt P16473). Briefly: qHTS assay to identify small molecule antagonists of the thyroid stimulating hormone receptor (TSHR) signaling pathway (AID 1259385; calls by dose curve; also: nearly all actives have a fitted effect of over 20% in size; also: potency is read from the fitted curve at half-maximal effect). In outline:
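TSHR-HEK293 cells were plated and held 18 h at 37C/5% CO2, then given compound plus Ro20-1724 and stimulated with TSH at 1.5 ng/mL final. After 30 min at room temperature, cAMP was detected with cAMP-d2/anti-cAMP-cryptate (1 h) by fluorescence.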

Experiment [8] is described as follows: qHTS assay to identify small molecule agonists of the estrogen receptor alpha (ER-alpha) signaling pathway in the presence of an antagonist - cell viability counter screen (AID 1259386).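 Also: series mostly up to about 92 µM; cells exposed to compounds for 22 h at 37 °C before the viability read; nearly all actives have a fitted effect of over 30% in size.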 The procedure, abridged: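 VM7Luc4E2, stripped-serum pre-culture 5 d; 24hr plating; +ICI-182,780 10.0nM final; cpds 15 conc, 22hr, 37C/5% CO2; CellTiter-Fluor added at 21hr, fluorescence 1hr later.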

Experiment [9] can be described thus: qHTS assay to identify small molecule antagonists of the progesterone receptor (PR) signaling pathway - cell viability counter screen (AID 1346798). Also: series mostly up to about 92 µM; nearly all actives have a fitted effect of over 50% in size. The procedure, abridged: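 Viability was determined by ATP-based luminescence (CellTiter-Glo) in PR-UAS-bla HEK293T cells cultured in 2% charcoal-stripped serum and incubated 16 hr with compounds under R5020 stimulation.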

Experiment [10] can be described thus: qHTS assay to identify small molecule agonists of the progesterone receptor (PR) signaling pathway - cell viability counter screen (AID 1346799; calls by dose curve; also: nearly all actives have a fitted effect of over 45% in size). The procedure, abridged:
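Viability was scored by ATP luminescence (CellTiter-Glo, 30 min, room temperature) in the same wells used for the reporter readout, after 16 hr compound exposure of PR-UAS-bla HEK293T cells.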

The nature of experiment [11]: qHTS assay to identify small molecule antagonists of the TGF-beta/Smad signaling pathway - cell viability counter screen (AID 1346824). Also: nearly all actives have a fitted effect of over 50% in size. The procedure, abridged: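 SBE-bla HEK 293T cells were plated overnight at 37 C, then given compounds in DMSO plus TGF-beta1 (added as 0.25 ng/mL solution) for 5 hr. After the bla read, CellTiter-Glo was added to the same wells and luminescence read after 30 min at room temperature.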

Experiment [12] in a line: qHTS assay to identify small molecule agonists of the TGF-beta/Smad signaling pathway - cell viability counter screen (AID 1346829). Also: top concentration of the series differs between compounds; nearly all actives have a fitted effect of over 45% in size. In outline: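 SBE-bla HEK 293T cells plated overnight, compound exposure 5 hr at 37 C. Viability read in the same wells by CellTiter-Glo luminescence after 30 min at room temperature, following the beta-lactamase read.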
Experiment [13] can be described thus: qHTS assay to identify small molecule agonists of the TGF-beta/Smad signaling pathway (AID 1346859; active = well fitted activation curve with a large enough effect in the signal ratio in the repeat runs, not every such curve was filed as active; the % refers to the signal ratio; also: series mostly up to about 77 µM). The procedure, abridged: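 Dual-wavelength fluorescence (460/530 nm emission) quantified beta-lactamase expression under the Smad binding element in HEK 293T cells following 5 hr compound treatment at 37 C.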
Experiment [14] addresses Thyrotropin-releasing hormone receptor (Homo sapiens) (UniProt P34981). Briefly: qHTS assay to identify small molecule agonists of the thyrotropin-releasing hormone receptor (TRHR) signaling pathway (AID 1346891; calls by dose curve;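 also: HEK293 cells expressing TRHR with calcium dye readout; series mostly up to about 58 µM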). The procedure, abridged:
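Kinetic fluorescence (3 min, 1 s intervals) reported intracellular calcium after compound transfer onto TRHR-Hek293 cells pre-loaded with dye for 2 h at 37 °C.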

A short description of experiment [15]: Human pregnane X receptor (PXR) small molecule agonists, qHTS cell viability counter screen (AID 1346977). Also: nearly all actives have a fitted effect of over 50% in size. The procedure, abridged:
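HepG2 cells stably carrying the PXR-Luc reporter are cultured with 5% charcoal-stripped FBS and treated with compounds for 24hr. CellTiter-Fluor is added at 23hr and fluorescence is read after 1hr.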

Experiment [16] deals with Progesterone receptor (Homo sapiens) (UniProt P06401). Briefly: qHTS assay to identify small molecule agonists of the progesterone receptor (PR) signaling pathway (AID 1346784; calls by dose curve; also: nearly all actives have a fitted effect of over 30% in size). In outline: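 The screen uses PR-UAS-bla HEK 293T cells in charcoal-stripped serum (2%). Compounds are applied for 16 hr at 37C after a 6 hr pre-incubation, and reporter activity is detected with a FRET beta-lactamase substrate after 2 hr at room temperature.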
Chain of Progesterone receptor (Homo sapiens) (P06401 whole entry, looked up): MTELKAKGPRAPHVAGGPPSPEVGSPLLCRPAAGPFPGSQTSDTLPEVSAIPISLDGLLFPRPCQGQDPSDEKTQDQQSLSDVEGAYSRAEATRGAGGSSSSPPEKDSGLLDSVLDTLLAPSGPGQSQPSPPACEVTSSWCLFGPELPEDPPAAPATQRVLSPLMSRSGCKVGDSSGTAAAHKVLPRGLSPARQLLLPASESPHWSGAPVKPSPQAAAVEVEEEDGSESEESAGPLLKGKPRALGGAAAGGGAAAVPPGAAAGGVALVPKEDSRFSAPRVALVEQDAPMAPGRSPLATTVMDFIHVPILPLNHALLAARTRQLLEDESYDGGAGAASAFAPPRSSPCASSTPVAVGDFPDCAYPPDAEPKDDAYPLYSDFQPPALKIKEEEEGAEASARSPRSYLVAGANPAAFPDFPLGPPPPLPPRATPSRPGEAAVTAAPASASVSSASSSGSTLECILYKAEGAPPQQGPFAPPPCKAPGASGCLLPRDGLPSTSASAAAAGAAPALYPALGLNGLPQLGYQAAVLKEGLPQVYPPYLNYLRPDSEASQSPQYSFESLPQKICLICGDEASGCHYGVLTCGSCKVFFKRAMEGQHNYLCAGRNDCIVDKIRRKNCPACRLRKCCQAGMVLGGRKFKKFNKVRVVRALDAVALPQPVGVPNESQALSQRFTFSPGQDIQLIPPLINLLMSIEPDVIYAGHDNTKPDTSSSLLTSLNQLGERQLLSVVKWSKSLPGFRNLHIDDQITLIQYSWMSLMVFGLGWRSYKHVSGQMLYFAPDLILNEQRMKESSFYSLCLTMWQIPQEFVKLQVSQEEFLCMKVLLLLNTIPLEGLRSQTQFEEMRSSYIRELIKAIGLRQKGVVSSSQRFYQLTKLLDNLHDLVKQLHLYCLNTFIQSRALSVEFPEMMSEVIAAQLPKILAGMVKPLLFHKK

Experiment [17] deals with Thyrotropin-releasing hormone receptor (Homo sapiens) (UniProt P34981). Briefly: qHTS assay to identify small molecule antagonists of the thyrotropin-releasing hormone receptor (TRHR) signaling pathway (AID 1346877; active = well fitted inhibition curve with a large enough effect in the repeat runs, not every such curve was filed as active; also: series mostly up to about 51 µM). In outline:
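Intracellular calcium fluorescence, read kinetically every second over 3 min, reports TRH-evoked signalling in HEK293 cells carrying TRHR. Test compounds were added 5 min ahead of a 1 nM TRH challenge.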

Experiment [18] addresses Androgen receptor (Homo sapiens) (UniProt P10275). As to the kind of experiment: qHTS assay to identify small molecule agonists of the androgen receptor (AR) signaling pathway in the presence of an antagonist (AID 1259381; calls by dose curve; also: nearly all actives have a fitted effect of over 15% in size). In outline:
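MDA-kb2 cells, 3,000/well, rested 5hr at 37C/0% CO2 → nilutamide 3.0uM final or buffer → compounds, 15 conc. → 16hr at 37C → ONE-Glo, 30min RT → luminescence.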

Experiment [19] deals with Estrogen receptor (Homo sapiens) (UniProt P03372). Briefly: qHTS assay to identify small molecule agonists of the estrogen receptor alpha (ER-alpha) signaling pathway in the presence of an antagonist (AID 1259383; calls by dose curve; also: top concentration of the series differs between compounds; nearly all actives have a fitted effect of over 15% in size). The procedure, abridged: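 VM7Luc4E2, endog. ER-alpha + 4×ERE-luc; charcoal-stripped FBS, phenol red-free, 5 d; 24hr plating; +10.0nM ICI-182,780 (final); cpds 15 conc, 22hr, 37C/5% CO2; ONE-Glo luminescence.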
Chain of Estrogen receptor (Homo sapiens) (P03372 whole entry, looked up): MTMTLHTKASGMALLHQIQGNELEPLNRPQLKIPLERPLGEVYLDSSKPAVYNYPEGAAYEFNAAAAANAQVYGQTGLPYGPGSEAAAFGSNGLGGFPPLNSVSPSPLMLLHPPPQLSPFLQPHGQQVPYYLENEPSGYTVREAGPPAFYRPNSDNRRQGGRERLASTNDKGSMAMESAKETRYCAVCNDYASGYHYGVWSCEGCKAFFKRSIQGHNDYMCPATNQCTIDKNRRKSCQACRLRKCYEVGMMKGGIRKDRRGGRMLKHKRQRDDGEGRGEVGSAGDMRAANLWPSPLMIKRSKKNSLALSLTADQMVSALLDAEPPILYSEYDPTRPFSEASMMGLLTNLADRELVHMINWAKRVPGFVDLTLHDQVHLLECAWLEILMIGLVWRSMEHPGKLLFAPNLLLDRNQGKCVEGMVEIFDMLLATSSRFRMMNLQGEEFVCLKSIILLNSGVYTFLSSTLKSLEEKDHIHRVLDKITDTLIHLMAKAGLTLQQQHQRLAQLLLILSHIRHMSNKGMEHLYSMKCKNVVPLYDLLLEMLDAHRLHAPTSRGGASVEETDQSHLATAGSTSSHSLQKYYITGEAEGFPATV

For experiment [20], the target named is Progesterone receptor (Homo sapiens) (UniProt P06401). Briefly: qHTS assay to identify small molecule antagonists of the progesterone receptor (PR) signaling pathway (AID 1346795; active = well fitted inhibition curve with a large enough effect in the signal ratio in the repeat runs, not every such curve was filed as active; the % refers to the signal ratio). The procedure, abridged: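 After 6 hr plating at 37C in 2% stripped-serum medium, PR-UAS-bla HEK293T cells got compounds, then 1 nM R5020. Sixteen hours later, LiveBLAzer substrate was applied for 2 hr at room temperature and fluorescence was recorded.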

Values joined by “and” are separate entries in the source; they are usually repeats but may differ in a detail not shown here. Equal entries are not always repeated. Records with an inconclusive call do not appear. Active and inactive are the calls of the source. Unless noted, calls follow the shape of the dose curve; as a rule, active = well fitted curve in the direction sought with a large enough effect in the repeat runs; inconclusive = weak or mixed curves; inactive = no such curve, though single readings can be large; an effect the other way counts as inactive or inconclusive.

Chain of Thyrotropin-releasing hormone receptor (Homo sapiens) (P34981 whole entry, looked up): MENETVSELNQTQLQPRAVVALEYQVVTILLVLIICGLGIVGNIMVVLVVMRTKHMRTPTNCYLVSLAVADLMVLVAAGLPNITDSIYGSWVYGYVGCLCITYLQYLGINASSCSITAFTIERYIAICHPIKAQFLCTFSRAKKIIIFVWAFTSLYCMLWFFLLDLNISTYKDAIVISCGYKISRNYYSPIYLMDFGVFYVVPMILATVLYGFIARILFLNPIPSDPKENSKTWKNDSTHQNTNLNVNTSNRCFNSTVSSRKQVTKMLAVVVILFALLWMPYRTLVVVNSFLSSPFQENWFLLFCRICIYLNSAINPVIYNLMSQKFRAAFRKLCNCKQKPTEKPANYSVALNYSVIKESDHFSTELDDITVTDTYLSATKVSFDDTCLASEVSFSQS
Chain of Thyrotropin receptor (Homo sapiens) (P16473 whole entry, looked up): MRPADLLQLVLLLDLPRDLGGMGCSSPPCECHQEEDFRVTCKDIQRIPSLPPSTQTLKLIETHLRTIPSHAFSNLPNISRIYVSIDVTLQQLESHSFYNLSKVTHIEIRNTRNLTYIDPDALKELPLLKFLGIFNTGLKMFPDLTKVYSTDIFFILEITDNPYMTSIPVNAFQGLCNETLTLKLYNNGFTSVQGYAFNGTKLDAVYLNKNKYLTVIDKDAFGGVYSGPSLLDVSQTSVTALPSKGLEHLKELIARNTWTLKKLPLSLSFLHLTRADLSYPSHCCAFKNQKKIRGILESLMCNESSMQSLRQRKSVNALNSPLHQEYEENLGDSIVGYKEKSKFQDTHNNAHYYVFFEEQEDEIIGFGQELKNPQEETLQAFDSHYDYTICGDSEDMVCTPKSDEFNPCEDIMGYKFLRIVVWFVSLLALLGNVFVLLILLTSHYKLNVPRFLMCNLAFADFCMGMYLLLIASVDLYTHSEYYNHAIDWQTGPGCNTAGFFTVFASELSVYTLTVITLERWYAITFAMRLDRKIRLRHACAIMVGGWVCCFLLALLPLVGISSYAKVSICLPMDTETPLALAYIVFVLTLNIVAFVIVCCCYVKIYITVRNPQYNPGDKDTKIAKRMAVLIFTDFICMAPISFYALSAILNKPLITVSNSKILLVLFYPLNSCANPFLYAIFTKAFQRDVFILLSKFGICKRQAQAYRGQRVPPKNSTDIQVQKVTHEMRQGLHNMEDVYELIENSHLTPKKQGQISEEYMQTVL
Chain of Estrogen receptor beta (Homo sapiens) (Q92731 whole entry, looked up): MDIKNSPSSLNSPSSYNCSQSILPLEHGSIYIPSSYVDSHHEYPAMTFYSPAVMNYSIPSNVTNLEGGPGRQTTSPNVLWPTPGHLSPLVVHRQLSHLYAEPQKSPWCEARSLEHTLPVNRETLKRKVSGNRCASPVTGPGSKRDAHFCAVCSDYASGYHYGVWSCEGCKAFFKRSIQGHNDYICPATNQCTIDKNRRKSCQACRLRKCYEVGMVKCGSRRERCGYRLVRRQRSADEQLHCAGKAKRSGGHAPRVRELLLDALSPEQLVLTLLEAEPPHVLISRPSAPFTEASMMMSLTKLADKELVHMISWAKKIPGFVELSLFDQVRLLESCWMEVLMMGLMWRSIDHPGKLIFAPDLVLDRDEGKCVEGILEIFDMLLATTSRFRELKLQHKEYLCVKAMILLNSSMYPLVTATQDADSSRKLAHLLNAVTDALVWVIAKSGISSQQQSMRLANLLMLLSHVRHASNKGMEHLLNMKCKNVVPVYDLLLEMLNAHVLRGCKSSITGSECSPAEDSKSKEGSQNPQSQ
Chain of Androgen receptor (Homo sapiens) (P10275 whole entry, looked up): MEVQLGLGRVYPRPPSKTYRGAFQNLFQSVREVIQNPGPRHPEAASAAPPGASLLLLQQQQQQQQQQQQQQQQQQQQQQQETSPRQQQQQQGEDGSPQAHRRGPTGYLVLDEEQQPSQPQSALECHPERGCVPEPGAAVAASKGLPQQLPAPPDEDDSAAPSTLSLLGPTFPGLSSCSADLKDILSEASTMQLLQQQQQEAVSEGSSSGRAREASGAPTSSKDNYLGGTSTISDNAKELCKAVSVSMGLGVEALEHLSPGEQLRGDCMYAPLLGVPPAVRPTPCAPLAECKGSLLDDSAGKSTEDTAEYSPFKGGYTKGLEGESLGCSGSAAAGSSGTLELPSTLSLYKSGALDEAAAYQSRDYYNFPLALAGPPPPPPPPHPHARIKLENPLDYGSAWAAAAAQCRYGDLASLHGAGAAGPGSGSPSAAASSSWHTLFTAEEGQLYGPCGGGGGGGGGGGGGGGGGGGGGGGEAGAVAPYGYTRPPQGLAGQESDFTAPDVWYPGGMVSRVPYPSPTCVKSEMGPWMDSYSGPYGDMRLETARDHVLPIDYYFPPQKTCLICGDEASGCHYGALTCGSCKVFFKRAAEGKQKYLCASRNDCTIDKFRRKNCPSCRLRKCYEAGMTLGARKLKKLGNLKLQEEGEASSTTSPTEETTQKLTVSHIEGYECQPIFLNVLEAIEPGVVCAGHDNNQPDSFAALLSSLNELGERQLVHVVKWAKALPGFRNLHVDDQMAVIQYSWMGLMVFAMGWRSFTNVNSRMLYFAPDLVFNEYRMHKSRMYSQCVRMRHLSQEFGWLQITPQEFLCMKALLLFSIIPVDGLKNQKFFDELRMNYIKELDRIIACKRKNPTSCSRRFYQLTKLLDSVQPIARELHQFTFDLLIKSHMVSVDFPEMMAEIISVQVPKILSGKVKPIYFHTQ

As for `O=C(O)CCCCCCC(=O)O`, the Potency entry in experiment [1], in [2], in experiment [3], in [4], in experiment [5] and in experiment [7] was “inactive” in each case. For the same molecule, the Potency entry in experiment [8], in [9], in [10], in experiment [11], in experiment [12] and in experiment [13] was “inactive” each time. For the same molecule, the Potency entry in experiment [14] and in experiment [15] was “inactive” each time. In [6], the outcome was inactive.

As to `CC[N+](CC)(CC)Cc1ccccc1`, the Potency result in [1], in experiment [2], in [3], in experiment [4], in experiment [5] and in experiment [8] was “inactive” throughout. Besides, the Potency result in [9], in [10], in [11], in experiment [12], in experiment [13] and in [17] was “inactive” throughout. Also, the Potency entry in [14] and in [15] was “inactive” each time. Further, the result in [16] was inactive.

Consider `c1ccc(Nc2cccc3ccccc23)cc1`, for which the Potency entry in experiment [1], in [3], in experiment [7], in experiment [8], in experiment [9] and in experiment [10] was “inactive” each time. Besides, the Potency result in [12], in experiment [13], in experiment [17] and in experiment [14] was “inactive” each time. Also, the Potency is 31 µM (active) and 54.5 µM (active) in experiment [2]; 54.5 µM (active) in experiment [4]. Further, in experiment [6], the molecule was classed as inactive.

As to `COc1nccnc1CC(C)C`, the Potency result in [1], in experiment [2], in [3], in experiment [18], in experiment [5] and in [19] was “inactive” throughout. In addition, the Potency result in [7], in [8], in [9], in experiment [10], in [11] and in experiment [12] was “inactive” each time. Besides, the Potency entry in [13], in experiment [17], in experiment [14] and in [15] was “inactive” each time.

Consider `CN(Cc1cc(Br)cc(Br)c1N)C1CCCCC1`, for which the Potency entry in experiment [1], in experiment [2], in experiment [3], in experiment [5], in experiment [19] and in [8] was “inactive” throughout. For the same molecule, the Potency result in experiment [9], in experiment [11], in [12], in experiment [13], in experiment [14] and in experiment [15] was “inactive” in each case. In experiment [7], the Potency was 29.8 µM (active). The molecule was classed as inactive in [16].

As to `CS(C)(=O)=O`, the Potency result in experiment [1], in experiment [2], in experiment [3], in [5], in experiment [19] and in [7] was “inactive” in each case. Besides, the Potency result in experiment [8], in experiment [9], in experiment [10], in [11], in [12] and in experiment [13] was “inactive” each time. The Potency result in experiment [17], in experiment [14] and in [15] was “inactive” each time. For the same molecule, the outcome in experiment [6] and in experiment [16] was inactive.

Turning to `C/C=C/C=N/NC(=O)c1ccncc1`, the Potency result in experiment [1], in [3], in experiment [4], in experiment [5], in experiment [8] and in experiment [9] was “inactive” in each case. In addition, the Potency entry in experiment [10], in experiment [11], in [12], in experiment [13], in experiment [17] and in [14] was “inactive” in each case. Besides, in [15], the Potency result was “inactive”.

Turning to `O=S(=O)(O)CCCN1CCOCC1`, the Potency entry in experiment [1], in experiment [2], in experiment [4], in experiment [5], in experiment [7] and in experiment [20] was “inactive” in each case. For the same molecule, the Potency entry in experiment [9], in experiment [10], in experiment [11], in [12], in [13] and in experiment [17] was “inactive” throughout. The Potency result in [14] and in [15] was “inactive” each time. In addition, the result in experiment [6] and in [16] was inactive.
